PABP FP inh = PABP poly(A) RNA binding inhibitors, primary screen, biochemical, fluorescence polarization, uHTS. calls only at 35 µM. Polyadenylate-binding protein 1 (Homo sapiens), P11940. 1% of 290,000 active;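 further: calls also rest on retests at 20 µM and on dose response follow-up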
Target sequence (P11940 whole entry, looked up): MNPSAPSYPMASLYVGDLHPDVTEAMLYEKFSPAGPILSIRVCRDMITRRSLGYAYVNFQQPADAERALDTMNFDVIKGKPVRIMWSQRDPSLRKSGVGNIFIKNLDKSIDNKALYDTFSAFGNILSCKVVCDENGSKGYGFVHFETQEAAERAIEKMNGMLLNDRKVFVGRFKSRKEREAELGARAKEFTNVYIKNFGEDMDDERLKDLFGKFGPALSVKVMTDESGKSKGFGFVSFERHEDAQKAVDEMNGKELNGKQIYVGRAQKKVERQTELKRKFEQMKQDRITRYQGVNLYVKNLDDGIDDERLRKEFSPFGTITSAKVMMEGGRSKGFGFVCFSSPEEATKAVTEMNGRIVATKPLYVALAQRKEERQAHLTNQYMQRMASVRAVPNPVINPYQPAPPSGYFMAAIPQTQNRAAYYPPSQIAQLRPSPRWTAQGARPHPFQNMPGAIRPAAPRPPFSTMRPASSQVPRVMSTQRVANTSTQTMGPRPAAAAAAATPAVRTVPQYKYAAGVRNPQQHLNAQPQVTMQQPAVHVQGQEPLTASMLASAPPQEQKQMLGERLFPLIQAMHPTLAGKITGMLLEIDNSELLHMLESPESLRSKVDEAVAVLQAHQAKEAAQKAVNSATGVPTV
eIF4E-4G inh = eIF4E–eIF4G protein interaction inhibitors, primary screen, biochemical, uHTS, TR-FRET, eIF4GI fragment; TR-FRET eIF4E-eIF4GI(517-606) binding, 2 h; inhibition, % at 21.7 µM; 0.37% of 220,000 active; AID 782, 2007;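 active means inhibition above about 30%, limit read from the data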
MLLE-PAM2 inh = inhibitors of PABP1 MLLE–PAM2 peptide binding, primary screen, biochemical, fluorescence polarization, FITC-PAM2, GST-MLLE | Polyadenylate-binding protein 1 (Homo sapiens), P11940 | inhibition, % at 20 µM | 0.36% of 360,000 active; in the data active means inhibition above about 35%, passing the limit was not always enough
eIF4H FP inh = human eIF4H binding inhibitors, primary screen, translation initiation inhibitor project, biochemical, uHTS, fluorescence polarization. Eukaryotic translation initiation factor 4H (Homo sapiens), Q15056. eIF4H fluorescence polarization binding assay. inhibition, % at 35 µM. 0.94% of 290,000 active;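 further: calls also rest on retests at 20 µM and on dose response follow-up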
Numbers stand for hits; . = inactive; ? = inconclusive; / = no result shown; + = active, no number; [ ] = dose if it differs, or a comment. In the library only some 1.5% were active in any assay of this set; here they are far more common. Unless noted, how the calls were made is not given here.

SMILES	PABP FP inh	eIF4E-4G inh	MLLE-PAM2 inh	eIF4H FP inh
CCc1nc2ccc(C(=O)NCCCN3CCCC3=O)cn2c1N(CCC(C)C)CCN(C)C	/	/	.	/
CC(C)C(C(=O)O)N1C(=O)/C(=C/c2cccn2C)SC1=S (configuration not stated)	.	.	.	?
N#Cc1c(SCc2ccc(Cl)cc2)sc(C(=O)c2ccccc2)c1N	.	.	.	.
O=C(NCNC(=O)c1ccccc1)c1ccccc1	.	.	.	.
CC(CS(=O)(=O)c1ccc2c(c1)NC(=O)CS2)C(=O)NCc1ccccc1Cl (configuration not stated)	+	/	.	.
Cn1cc(C=C2C(=O)OC3(CCCCC3)OC2=O)c2ccccc21	.	.	.	.
Cc1nc2ccc(NC(=O)C3COc4ccccc4O3)cc2s1 (configuration not stated)	/	.	.	/
O=C(COc1ccc(Br)cc1)NNC(=O)c1ccc(-n2cncn2)c([N+](=O)[O-])c1	/	/	57.6	/
CC(=C\c1ccco1)/C=C1/SC(=S)N(CC(=O)O)C1=O	+	.	.	87.0
COc1cccc(CNc2nc3cc(-c4cnn(Cc5ccccc5)c4)sc3c(=O)n2C)c1	/	/	.	/
COc1ccccc1-c1noc(-c2ccccc2)n1	.	87	.	.
O=c1nc(/C=C/c2ccc(-c3ccc(F)cc3)o2)cc(C(F)(F)F)[nH]1	+	.	/	.
CN(C)c1ccc(/C=C(\NC(=O)c2ccccc2)C(=O)NCCN2CCOCC2)cc1	.	/	.	.
S=c1[nH]nc(-c2ccc(Cl)cc2)n1/N=C/C=C/c1ccco1	+	.	.	82.8
CCOC(=O)c1cc(-c2ccccc2)sc1NC(=O)C(C)N1C(=O)NC(C)(c2ccc(Cl)cc2)C1=O (configuration not stated)	+	.	.	+
COc1ccc(-c2c[n+]3c(n2-c2ccccc2)CCCCC3)cc1	+	.	.	?
COc1ccc(N2C(=O)[C@@H]3[C@H](C2=O)[C@H]2c4ccccc4C=CN2[C@@H]3C(=O)Nc2ccccc2)cc1	?	.	.	?
Nc1nnc(CC(=O)N/N=C\c2ccc(-c3cccc(Cl)c3)o2)s1	.	.	.	.
O=C(/C=C/c1ccccc1)c1cc(Br)ccc(=O)c1O	+	.	.	83
Cc1ccc(Oc2nc3c(C)cccn3c(=O)c2/C=C(\C#N)C(N)=O)cc1	.	41	.	.
C[C@@H]1CN=C2N(CCNC(=O)CCC3CCCCC3)[C@H](Cc3ccc(O)cc3)CN21	.	.	.	.
O=C(CN1C(=O)/C(=C/c2ccco2)SC1=S)NC1CCS(=O)(=O)C1 (configuration not stated)	+	/	.	74.2
O=C(NCc1cccnc1)c1cc(C2CCCCN2C(=O)c2ccc3c(c2)CCO3)on1 (configuration not stated)	/	/	.	/
COc1ccc(C(=S)Nc2ccc(C)cc2)cc1	.	.	40	.
O=CNc1cc(-c2ccoc2)cn2c(-c3ccc(F)cc3)cnc12	/	/	.	/
SMILES	PABP FP inh	eIF4E-4G inh	MLLE-PAM2 inh	eIF4H FP inh
N#Cc1c(-c2ccc(F)cc2)cc(-c2cccnc2)nc1N	.	.	.	.
FC(F)(F)c1cccc(NC(=S)NNC(=S)NCc2ccccc2)c1	.	.	40.8	.
O=C(CCN1C(=O)/C(=C\C=C\c2ccccc2)SC1=S)Nc1ccc(C(=O)O)cc1	+	/	.	68.2
Cc1cc2ccccn2c1C(=O)c1nc(NCc2ccccc2)ncc1Cl	.	.	.	.
COc1cc(NC(=O)CCn2c(=S)[nH]c3ccccc3c2=O)cc(OC)c1OC	/	/	.	/
CC(=O)Nc1ccc2c(O)cc(S(=O)(=O)O)cc2c1	/	/	.	/
CCCCCN1C=CC(=C2C(=O)c3ccccc3C2=O)C=C1	+	.	.	88
O=C(c1ccc([N+](=O)[O-])cc1)N1CCc2ccccc2C1	+	.	.	4.6
Cc1cc(Cl)ccc1NC(=S)Nc1cccnc1	.	.	38	.
CCn1cnc2c1c(=O)n(CC(=O)NCc1ccccc1)c(=O)n2Cc1ccccc1	.	.	.	.
COc1ccc(NC(=O)c2ccc(-n3cncn3)c([N+](=O)[O-])c2)cc1OC	/	/	.	/
N#Cc1c(N)sc(=S)c2c1CCCC2	?	.	48.1	?
COc1cc(OC)c(/C=N/NC(=O)c2ccncc2)cc1Br	.	.	.	.
C[n+]1cc(-c2ccccc2)n2c1CCCCC2	+	.	.	.
CCCN1CN(Cc2ccccc2)CNC1=S	.	.	.	.
COc1ccc(NS(=O)(=O)c2ccc(Cl)s2)cn1	?	.	58.3	?
COc1ccccc1CNC(=O)C1CC2Cn3c(nc4cc(C)c(C)cc43)C2N1C (configuration not stated)	/	/	.	/
CC1CC(C)CN(S(=O)(=O)c2ccc(C(C)(C)C)cc2)C1 (configuration not stated)	+	.	.	.
CCN(CC)c1cccc(OC2=NS(=O)(=O)c3ccccc32)c1	.	.	.	58
COC(=O)/C=c1/s/c(=C(/C#N)C(=O)N2CCCCC2)n(-c2ccccc2)c1=O	.	.	.	.
Cc1ccc2c(c1)C1(SC(C)C(=O)N1c1ccc(Cl)cc1)C(=O)N2 (configuration not stated)	/	/	.	/
CC1CCc2nn(CC(=O)N3CCCCCC3)cc2C1 (configuration not stated)	.	77.0[fluorescence artefact?]	.	.
CSc1ccc(C(c2c(C(=O)O)[nH]c3ccccc23)c2c(C(=O)O)[nH]c3ccccc23)cc1	.	/	.	53
O=C(CCc1c[nH]c2ccccc12)N1CCN(S(=O)(=O)c2ccc([N+](=O)[O-])cc2)CC1	/	/	.	/
Cc1ccc(Nc2nnc(SCc3cc(=O)n4cc(C)ccc4n3)s2)cc1	.	.	.	.
SMILES	PABP FP inh	eIF4E-4G inh	MLLE-PAM2 inh	eIF4H FP inh
CC(=O)[C@@H]1[C@@H]2C(=O)N(Cc3ccccc3)C(=O)[C@@H]2C2c3ccccc3C=CN21 (some centres not stated)	+	.	.	96
CS(=O)(=O)N1CCN(C(=S)NCc2ccc(F)cc2)CC1	.	.	.	.
Cc1ccccc1-c1nn(-c2ccc(F)cc2F)cc1CNCC(C)O (configuration not stated)	.	.	.	.
COC(=O)c1c(NC(=O)CC2Nc3cc(C)c(C)cc3NC2=O)sc(C)c1C (configuration not stated)	+	.	.	86
O=C(c1ccccc1)N(CCO)Cc1cc2cc3c(cc2[nH]c1=O)OCCO3	?	.	56.6	.
CCCCn1c(N)c(N(CCC(C)C)C(=O)c2c(CC)noc2C)c(=O)[nH]c1=O	/	/	.	/
O=C(OCCN1C(=O)c2cccc3c(N4CCOCC4)ccc(c23)C1=O)c1ccc(Cl)cc1	.	.	.	?
Cc1ccccc1-c1cc2nc(-c3ccc([N+](=O)[O-])cc3)cc(=O)n2[nH]1	.	.	.	.
CC1=NN(c2ccccc2)C(=O)/C1=C\c1ccc(Oc2ccc([N+](=O)[O-])cc2[N+](=O)[O-])cc1	.	.	.	.
CCOC(=O)CN1C(=O)/C(=C2\SC(=S)N(NC(=O)c3cccnc3)C2=O)c2ccccc21	.	/	43	.
